A selection: hits, their analogues and other compounds. The true share with any hit is near 8%.
HT1080-NT tox: kills 2HG-producing HT-1080-NT fibrosarcoma cells; AID 686970; 360,000 compounds, 1.6% hits; Potency, µM (doses to about 46.1 µM), for the others: at the highest dose activity, negative = less viability, hits mostly cytotoxic; HT-1080-NT fibrosarcoma viability, CellTiter-Glo ATP luminescence, 48 h;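 further: NT is the 2HG producing partner of a matched IDH1 knockdown line; 0% = DMSO-treated cells and -100% = media-only wells without cells; nearly all actives have a fitted effect of over 55% in size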
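HT-1080-NT; 750 cells/well; 5% FBS RPMI; 48 h compound, 37 degrees C; CellTiter-Glo luminescence; curve fitting and curve-class assignment.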
KB-V1 MDR tox: kills drug-selected multidrug resistant KB-V1 cells | KB-V1 MDR cells viability, CellTiter-Glo, 72 h | Potency, µM (highest dose often 46.1 µM), most hits filed as cytotoxic | 400,000 compounds, 3.4% hits | AID 1347076; further: on the % scale 0 is the no-effect control and ±100 the full control effect; nearly all actives have a fitted effect of over 60% in size
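Readout: CellTiter-Glo luminescence, 10 min after addition. Cells: KB-V1 MDR subline, 72 h at 37 degrees C with compound. Analysis: corrected, normalized data fitted to concentration-effect curves.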
SW480 rerep: inducers of DNA re-replication in SW480 colon cancer cells; AID 624297; SW480 DNA re-replication, Hoechst DNA content imaging, 48 h; Potency, µM (highest dose often 46.1 µM), inactives show at the highest dose re-replication activation, actives largely listed as activators; 340,000 compounds, 1.8% hits; further: % of control where 0% means no effect; nearly all actives have a fitted effect of over 55% in size
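Quantitative HTS format with DMSO vehicle controls; 48 hr drug incubation at 37 C, then 40 min Hoechst staining and scanning imager measurement at 405 nm excitation.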
HT1080 IDH1KD tx: toxicity to HT-1080 IDH1 knockdown cells (counter line). Potency, µM (series often up to 46.1 µM), for the others: top-dose activity, negative = toxicity, hits mostly cytotoxic. HT-1080 IDH1 knockdown viability, ATP luminescence, 48 h. 360,000 compounds, 2% hits;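 further: 0% = DMSO wells and -100% = cell-free medium wells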
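Cytotoxicity counter-line: IDH1KD HT-1080, 48 h, CellTiter-Glo. Curves classed by r2, magnitude and activity.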
MCF10A rereplic: inducers of DNA re-replication in MCF 10A breast cells. Potency, µM (top dose mostly 46.1 µM), without a hit: top-dose activity, positive = re-replication, actives largely listed as activators. MCF 10A DNA re-replication, Hoechst nuclear intensity, 48 h. 350,000 compounds, 2.9% hits; further: % of control where 0% means no effect; nearly all actives have a fitted effect of over 50% in size
KB-3-1 cytotox: KB-3-1 parental cell cytotoxicity; KB-3-1 viability, CellTiter-Glo ATP luminescence, 72 h; Potency, µM (series often up to 46.1 µM), hits mostly cytotoxic; 400,000 compounds, 1.4% hits; AID 1347075; further: on the % scale 0 is the no-effect control and ±100 the full control effect; nearly all actives have a fitted effect of over 60% in size
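Here the drug-naive KB-3-1 line serves as comparator for MDR sub-line selectivity; cells received compound titrations, 72 h at 37 °C, then CellTiter-Glo readout.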
Active calls of the source: *; i = inactive; ? = inconclusive; . = no result shown. The call rests on the fitted dose curve; in most records, active means well fitted curve in the direction sought with a large enough effect; inconclusive means small, poorly fitted or top-dose-only effect, or another doubt; inactive means no such curve, though single readings can be large; an effect the other way counts as inactive or inconclusive. Potency means the concentration at half of the fitted maximal effect.

SMILES | HT1080-NT tox | KB-V1 MDR tox | SW480 rerep | HT1080 IDH1KD tx | MCF10A rereplic | KB-3-1 cytotox
CCCn1c(SCC(=O)NC2CCCc3ccccc32)n[nH]c1=O (stereo unspecified) | 5% | ? | -3% | 7% | -8% | i
CCn1cc(CN2CCC(C(=O)Nc3ccc(Oc4ccccc4F)cc3)CC2)cn1 | -14% | ? | . | -29% | . | i
CC(C)(CO)Cc1cc(C(C)(C)C)c(O)c(C(C)(C)C)c1 | ? | i | 7% | ? | ? | i
COc1cc(C(=O)COC(=O)c2cccs2)cc(OC)c1OC | 3% | i | -6% | 0% | 1% | i
O=C(NNC(=O)c1cc(Br)ccc1O)c1csc(N2CCOCC2)n1 | -24% | ? | 4.1µM* | ? | -1% | ?
Cc1ccccc1-n1nnnc1SC(C)C(=O)NC1CCCc2ccccc21 (stereo unspecified) | 0% | 3.7µM* | ? | 1% | -3% | i
CC[n+]1ccccc1/C=C/c1ccc(N(C)C)cc1 | ? | i | -4% | 18µM* | ? | 1.3µM*
O=C1CCC(C(=O)N2CCC(CO)(Cc3ccc(Cl)cc3)CC2)=NN1 | 12% | ? | 1% | 9% | 0% | i
COc1cc(C2CC(=O)N(c3ccc(C)cc3)C(=O)C2)cc(OC)c1OC | 3.3µM* | 4.6µM* | 3.7µM* | ? | 6.5µM* | 4.6µM*
c1ccc(C2CSc3ccccc3N2)cc1 (stereo unspecified) | 2% | i | 7% | 0% | 1% | i
COCCN=C1Sc2nc3cc(C)c(C)cc3cc2CN1Cc1cccs1 | -2% | i | 8% | 0% | 0% | i
N#Cc1nc(Cc2ccccc2)oc1NCCCn1ccnc1 | 18% | i | 16µM* | -2% | ? | i
CC(C)c1ccc(/C=N/n2c(COc3ccccc3)n[nH]c2=S)cc1 | -29% | ? | 8% | -13% | 21µM* | i
Cc1ccc(-n2c(=O)[nH]c3c(C(N)=O)nc(C(C)C)nc32)cc1 | -5% | i | ? | -4% | 8% | i
COc1ccc(CNCC(O)(c2ccc(Cl)cc2)c2ccc(Cl)cc2)cc1OC | ? | 7.3µM* | ? | ? | ? | i
COc1ccc(-n2cc(CNCCc3nc(C)cc(C)n3)c(-c3ccccc3Cl)n2)cc1 | 16µM* | ? | -1% | 16µM* | ? | i
COc1ccc(C[C@@H]2OC3(C=CC(=O)C=C3)O[C@H]2Cc2ccc(OC)cc2)cc1 | 5.2µM* | ? | 0.92µM* | 1.3µM* | 0.73µM* | 2.3µM*
C#CCN(C[C@@H]1[C@@H](OC(=O)Nc2cccs2)[C@@H](OC(=O)Nc2cccs2)Cn2c(=O)ccc(=O)n21)S(=O)(=O)c1ccc(C)cc1 | 18µM* | i | . | 16µM* | . | ?
CCOC(=O)c1ccc(Nc2ncnc3ccccc23)cc1 | -12% | i | 0% | -21% | 5% | i
COc1cc2c3c(cccc3c1)C(=O)N(CCN1CCCC1)C2=O | 13µM* | 10µM* | . | 8.2µM* | . | ?
Cc1ccc(C(=O)N2CCN(c3cc4c(cc3[N+](=O)[O-])n(C)c(=O)n4C)CC2)cc1 | -10% | i | ? | -2% | 13% | i
CN(C)c1ccc(C(c2ccc(N(C)C)cc2)C(O)c2ccccc2)cc1 (stereo unspecified) | 11% | 16µM* | -3% | 16% | 23% | i
Cc1ccc(NCc2nnc(SCC(=O)N3c4ccccc4Sc4ccccc43)o2)c(C)c1 | 3% | 6.5µM* | -127% | -1% | -1% | i
Cc1ccc(CNC(=O)CN(c2cc(C)cc(C)c2)S(=O)(=O)c2c(C)[nH]c(=O)[nH]c2=O)cc1 | . | i | . | . | . | i
COc1ccc(NC(=O)N2CCN(S(C)(=O)=O)CC2)cc1OC | -5% | i | -4% | -2% | 3% | i
SMILES | HT1080-NT tox | KB-V1 MDR tox | SW480 rerep | HT1080 IDH1KD tx | MCF10A rereplic | KB-3-1 cytotox
COc1ccc(/C=C2\CCCc3c2nc2ccccc2c3C(=O)OCC(=O)c2c(N)n(C)c(=O)n(C)c2=O)cc1 | . | . | ? | . | 4.6µM* | .
CCc1ccccc1NC(=S)NCC1CCN(c2ccc(OC)cc2)C1 (stereo unspecified) | ? | 21µM* | -8% | 2% | ? | ?
O=c1oc2cc(O)ccc2cc1-c1ccccc1 | -14% | i | ? | 3% | ? | i
N#Cc1ccc(S(=O)(=O)N2CCN(C(=O)C3CC(=O)N(c4ccc5c(c4)OCCO5)C3)CC2)cc1 (stereo unspecified) | 2% | i | -1% | -2% | -2% | i
O=C(NCc1ccco1)C1Cc2c(-c3cccc(F)c3)ccnc2O1 (stereo unspecified) | ? | 4.6µM* | . | 0.73µM* | . | 1.2µM*
Cc1ccc(C(=O)NCC(c2ccc(F)cc2)N2CCOCC2)cc1S(=O)(=O)N1CCOCC1 (stereo unspecified) | -4% | 21µM* | -2% | -3% | 7% | i
O=C(N1CCOCC1)N1CCCC(c2nc(-c3cccs3)no2)C1 (stereo unspecified) | 10% | 15µM* | -3% | 0% | 2% | i
O=C1CCC(=O)N1CN(C(=O)c1ccco1)c1ccccc1 | 6% | i | -6% | 1% | -1% | i
O=P(NCc1ccccc1)(OCc1ccccc1)OCc1ccccc1 | 5% | 9.2µM* | -3% | 24% | 18% | i
O=C(NCC1CCCCC1)c1ccc2nc([C@H]3C[C@H](O)[C@@H](CO)O3)[nH]c2c1 | ? | i | . | ? | . | i
Cc1ccnc(NS(=O)(=O)c2ccc(NC(=O)Cc3c(F)cccc3Cl)cc2)n1 | 2% | i | -25% | 1% | -1% | i
COc1cccc(-c2nc(N3CCCC3)c3ccccc3n2)c1O | 9% | i | 1% | 5% | ? | i
CC(C)CC(=O)c1c[nH]c(C(=O)NCCCn2ccnc2)c1 | 18% | i | -4% | 2% | 13% | i
CN(C)/C=C/C(=O)c1ccc(S(=O)(=O)c2ccccc2)cc1 | -2% | i | 2% | 0% | 1% | i
COc1cc(OC)cc(-c2c(-c3cccs3)c3cc(-c4ccc(OC)c(F)c4)ccc3n2C)c1 | -1% | i | ? | -4% | 6% | i
CC(C)Nc1nnc(SCC(=O)Nc2ccc3c(c2)C(=O)c2ccccc2C3=O)s1 | -11% | 10µM* | -44% | ? | ? | ?
COc1ccc(CCNc2nc(-c3cccnc3)nc3ccccc23)cc1OC | ? | 8.2µM* | ? | 10µM* | ? | i

Source: PubChem BioAssay (National Center for Advancing Translational Sciences (NCATS))
